Experimental data published in the antibiotic and cytotoxicity screens of Wong et al. (2023).
The campaign covered roughly 39,000 compounds. About 3,300 (8.5%) were called active. Only a selection was taken, and actives are over-represented in it overall.

system: HepG2; assay: cytotoxicity call (relative viability < 0.9); conditions: 10 µM

| Compound | cytotoxicity call |
| --- | --- |
| COc1cc(S(=O)(=O)NCCN2CCN(S(=O)(=O)c3cc(OC)c(Cl)cc3OC)CC2)c(OC)cc1Cl | inactive |
| C[C@@H]1CCCCO[C@H](CN(C)Cc2ccc(C(F)(F)F)cc2)[C@H](C)CN([C@H](C)CO)C(=O)c2cc(NC(=O)C3CCCCC3)ccc2O1 | inactive |
| Cc1ccc(S(=O)(=O)N(C)C[C@@H]2Oc3cc(C#Cc4ccncc4)ccc3S(=O)(=O)N([C@@H](C)CO)C[C@@H]2C)cc1 | active |
| C[C@H]1CN([C@@H](C)CO)C(=O)c2cccc(NC(=O)c3nc4ccccc4s3)c2O[C@H]1CN(C)C(=O)Nc1ccc(C(F)(F)F)cc1 | active |
| CO[C@@H]1CN(C)C(=O)c2cc(NS(=O)(=O)CC(F)(F)F)ccc2OC[C@H](C)N(Cc2cccnc2)C[C@@H]1C | inactive |
| C[C@H](CO)N1C[C@H](C)[C@H](CN(C)Cc2ccc(Cl)c(Cl)c2)Oc2ccc(NC(=O)Nc3ccc4c(c3)OCO4)cc2C1=O | inactive |
| Cc1cc([N+](=O)[O-])nn1CC(=O)NC(C)C | inactive |
| C[C@@H]1CN([C@H](C)CO)S(=O)(=O)c2ccc(C#Cc3ccc(F)cc3)cc2O[C@@H]1CN(C)C(=O)CN(C)C | inactive |
| C[C@@H]1CCCCO[C@H](CN(C)C(=O)C2CCCCC2)[C@@H](C)CN([C@@H](C)CO)C(=O)c2cc(NC(=O)NC3CCCCC3)ccc2O1 | inactive |
| C[C@H](CO)N1C[C@H](C)[C@@H](CN(C)C(=O)Nc2ccc3c(c2)OCO3)Oc2c(NS(=O)(=O)c3cn(C)cn3)cccc2C1=O | inactive |
| C[C@@H]1CN([C@@H](C)CO)C(=O)Cc2cc(NC(=O)Nc3ccccc3)ccc2O[C@H]1CN(C)Cc1ccc(Oc2ccccc2)cc1 | inactive |
| C[C@@H]1CN([C@H](C)CO)C(=O)Cc2cc(NC(=O)NC3CCCCC3)ccc2O[C@@H]1CN(C)Cc1ccc(Oc2ccccc2)cc1 | active |
| Cc1ccccc1S(=O)(=O)N1C[C@H](O)COC[C@H]2O[C@@H](CC(=O)NCCc3ccccc3)CC[C@@H]21 | inactive |
| C[C@H]1CN([C@@H](C)CO)C(=O)c2cc(NC(=O)CCCN(C)C)ccc2O[C@H]1CN(C)S(=O)(=O)c1ccccc1 | inactive |
| Cc1ccc(S(=O)(=O)Nc2ccc3c(c2)C(=O)N([C@H](C)CO)C[C@H](C)[C@@H](CN(C)S(=O)(=O)c2ccc(Cl)cc2)OCCCC[C@@H](C)O3)cc1 | active |
| CC(C)NC(=O)Nc1cccc2c1O[C@@H](CN(C)S(=O)(=O)c1cn(C)cn1)[C@@H](C)CN([C@H](C)CO)C2=O | inactive |
| COc1ccc(S(=O)(=O)N(C)C[C@H]2Oc3c(NC(=O)Nc4cccc5ccccc45)cccc3C(=O)N([C@H](C)CO)C[C@@H]2C)cc1 | active |
| Cc1ccc(S(=O)(=O)Nc2ccc3c(c2)C(=O)N([C@@H](C)CO)C[C@H](C)[C@@H](CN(C)C(=O)Nc2ccc(C(F)(F)F)cc2)OCCCC[C@H](C)O3)cc1 | active |
| C[C@H](CO)N1C[C@H](C)[C@H](CN(C)Cc2ccc(C(F)(F)F)cc2)OCCCC[C@H](C)Oc2ccc(NC(=O)Cc3ccccc3)cc2C1=O | inactive |
| COc1ccc(NC(=O)N(C)C[C@H]2Oc3ccc(NC(=O)Nc4cccc5ccccc45)cc3C(=O)N([C@@H](C)CO)C[C@@H]2C)cc1 | inactive |
| C=CC[C@@H](CC(=O)N(CCO)Cc1ccccc1)C(=O)N[C@@H](COC(=O)[C@@H](CC=C)Cc1ccc(F)cc1)Cc1c[nH]c2ccccc12 | inactive |
| NCCN1CCOCC1 | inactive |
| C[C@@H]1CN([C@H](C)CO)C(=O)Cc2cc(NS(=O)(=O)c3ccccc3)ccc2O[C@@H]1CN(C)Cc1ccc(-c2ccccc2)cc1 | inactive |
| C[C@@H]1CN([C@H](C)CO)C(=O)c2cc(NC(=O)CCCCCC(=O)Nc3ccccc3N)ccc2O[C@H]1CN(C)Cc1ccccc1 | inactive |
| C[C@@H]1CN([C@H](C)CO)C(=O)c2cc(NC(=O)NC3CCCCC3)ccc2O[C@H]1CN(C)C(=O)Nc1cccc2ccccc12 | inactive |

| Compound | cytotoxicity call |
| --- | --- |
| C[C@@H]1CN([C@@H](C)CO)C(=O)c2cc(NS(=O)(=O)c3ccc(Cl)cc3)ccc2O[C@@H]1CN(C)Cc1ccc(Oc2ccccc2)cc1 | active |
| C[C@@H]1CN([C@@H](C)CO)C(=O)Cc2cc(NC(=O)Nc3cccc4ccccc34)ccc2O[C@H]1CN(C)Cc1ccc(-c2ccccc2)cc1 | inactive |
| O=C(C[C@@H]1C=C[C@H](NC(=O)c2cccc(F)c2)[C@H](CO)O1)NCCN1CCCC1 | inactive |
| C[C@@H]1CCCCO[C@H](CN(C)S(=O)(=O)c2ccccc2)[C@H](C)CN([C@H](C)CO)C(=O)c2cc(NS(C)(=O)=O)ccc2O1 | inactive |
| C[C@@H]1CN([C@@H](C)CO)C(=O)CCCn2nncc2CO[C@H]1CN(C)C(=O)c1ccc(N2CCN(C)CC2)cc1 | inactive |
| O=C1NC(=O)/C(=C\c2ccccc2)N1 | inactive |
| C[C@@H]1CN([C@H](C)CO)C(=O)c2cccc(NC(=O)Nc3ccc(F)cc3)c2O[C@@H]1CN(C)CC1CCCCC1 | inactive |
| CC(=O)N(C)C[C@H]1Oc2ncc(C#C[C@H](C)O)cc2C(=O)N([C@@H](C)CO)C[C@H]1C | inactive |
| C[n+]1ccn(C[C@@]2(C)[C@H](C(=O)O)N3C(=O)C[C@H]3S2(=O)=O)n1 | inactive |
| C[C@H]1CN([C@@H](C)CO)C(=O)c2cc(NC(=O)CCC(F)(F)F)ccc2O[C@@H]1CN(C)Cc1ccc(-c2ccccc2)cc1 | active |
| C[C@H](CO)N1C[C@H](C)[C@@H](CN(C)C(=O)NC2CCCCC2)Oc2ccc(NC(=O)Nc3cccc4ccccc34)cc2C1=O | inactive |
| C[C@H]1CN([C@@H](C)CO)C(=O)Cc2cc(NC(=O)Nc3ccc(C(F)(F)F)cc3)ccc2O[C@H]1CN(C)C(=O)Nc1ccc(F)cc1 | active |
| C[C@@H]1CN([C@H](C)CO)C(=O)c2cc(NS(=O)(=O)c3ccc(Cl)cc3)ccc2O[C@@H](C)CCCCO[C@@H]1CN(C)Cc1ccccc1 | inactive |
| COc1ccc(NC(=O)Nc2ccc3c(c2)C(=O)N([C@H](C)CO)C[C@@H](C)[C@H](CN(C)S(=O)(=O)c2ccc(F)cc2)OCCCC[C@H](C)O3)cc1 | active |
| C[C@H]1CCCCO[C@@H](CN(C)S(=O)(=O)c2ccccc2)[C@@H](C)CN([C@@H](C)CO)C(=O)c2cc(NC(=O)NC3CCCCC3)ccc2O1 | inactive |
| CO[C@@H]1CN(C)C(=O)c2ccc(NC(=O)c3cc(C)on3)cc2OC[C@@H](C)N(C(=O)C2CCC2)C[C@H]1C | inactive |
| O=c1cc(-c2cccc(O)c2)oc2ccc(O)cc12 | inactive |
| Cn1cnc(S(=O)(=O)N2C[C@H](O)COC[C@@H]3O[C@H](CC(=O)NC4Cc5ccccc5C4)CC[C@H]32)c1 | inactive |
| C[C@@H]1CCCCO[C@H](CN(C)Cc2ccc(C(=O)O)cc2)[C@@H](C)CN([C@@H](C)CO)C(=O)c2cc(NC(=O)c3ccccc3)ccc2O1 | inactive |
| C[C@H](CO)N1C[C@H](C)[C@H](CN(C)Cc2ccc(-c3ccccc3)cc2)Oc2ccc(NC(=O)Nc3cccc4ccccc34)cc2CC1=O | inactive |
| COc1ccc(S(=O)(=O)Nc2cccc3c2O[C@H](CN(C)CC2CC2)[C@@H](C)CN([C@H](C)CO)C3=O)cc1 | inactive |
| NS(=O)(=O)C#Cc1ccccc1 | active |
| CN(C)C(=O)Cn1c(=O)oc2ccccc21 | inactive |
| C[C@@H]1CN([C@@H](C)CO)C(=O)Cc2cc(NC(=O)Cc3ccccc3)ccc2O[C@@H]1CN(C)S(=O)(=O)c1ccccc1 | inactive |
| C[C@@H]1CN([C@@H](C)CO)C(=O)c2cc(NC(=O)Cc3ccccc3)ccc2O[C@@H](C)CCCCO[C@H]1CN(C)Cc1ccncc1 | inactive |

| Compound | cytotoxicity call |
| --- | --- |
| C[C@@H]1CN([C@H](C)CO)C(=O)Cc2cc(NC(=O)Cc3cn(C)c4ccccc34)ccc2O[C@@H]1CN(C)Cc1ccc(C(F)(F)F)cc1 | active |
| C[C@H]1CN([C@@H](C)CO)C(=O)c2cc(NC(=O)Cc3cn(C)c4ccccc34)ccc2O[C@H]1CN(C)C(=O)Nc1ccc(C(F)(F)F)cc1 | inactive |
| C[C@H](CO)N1C[C@H](C)[C@H](CN(C)Cc2ccc(C(F)(F)F)cc2)OCCCC[C@H](C)Oc2ccc(NC(=O)CCC(F)(F)F)cc2C1=O | inactive |
| C=CCC[C@@H](Cc1ccc(F)cc1)C(=O)OC[C@@H](NC(=O)[C@H](CC=C)CC(=O)N(CCO)Cc1ccccc1)c1ccccc1 | inactive |
| CCC(C)C(=O)OC1CC(O)C=C2C=CC(C)C(CCC(O)CC(O)CC(=O)[O-])C21.[Na+] (stereo not drawn) | inactive |
| CO[C@H]1C[C@H](O[C@@H]2/C(C)=C/C[C@@H]3C[C@@H](C[C@]4(CC[C@H](C)[C@@H](C5CCCCC5)O4)O3)OC(=O)[C@@H]3C=C(C)/C(=N/O)[C@H]4OC/C(=C\C=C\[C@@H]2C)[C@]43O)O[C@@H](C)[C@@H]1O | active |
| Cc1noc(C)c1S(=O)(=O)NC(C)C | inactive |
| C[C@H](CO)N1C[C@H](C)[C@H](CN(C)S(=O)(=O)c2ccccc2)Oc2cc(C#Cc3ccncc3)ccc2S1(=O)=O | active |
| CNC(=O)Cn1c(=O)c2c(OC)ccnc2n(C)c1=O | inactive |
| Cc1noc(C)c1NC(=O)N[C@H]1C=C[C@@H](CC(=O)NCCCN(C)C)O[C@H]1CO | inactive |
| Cn1c(=O)c2cc(S(=O)(=O)N3CCOCC3)ccc2n(C)c1=O | inactive |
| O=C(C[C@@H]1C[C@@H]2c3cc(NS(=O)(=O)c4ccc(F)cc4)ccc3O[C@@H]2[C@@H](CO)O1)NCc1ccc(Oc2ccccc2)cc1 | inactive |
| C[C@@H]1CCCCO[C@@H](CN(C)Cc2ccc(C(F)(F)F)cc2)[C@H](C)CN([C@@H](C)CO)C(=O)c2cc(NC(=O)Nc3ccc(F)cc3)ccc2O1 | inactive |
| C[C@H]1CN([C@@H](C)CO)S(=O)(=O)c2ccc(-c3cncnc3)cc2O[C@H]1CN(C)C(=O)c1cccc(F)c1 | inactive |
| Nc1nnc(N)c2ccccc12 | inactive |
| C[C@@H]1CCCCO[C@H](CN(C)Cc2ccc(Cl)c(Cl)c2)[C@@H](C)CN([C@@H](C)CO)C(=O)c2cc(NC(=O)Nc3ccc4c(c3)OCO4)ccc2O1 | inactive |
| C[C@@H]1CCCCO[C@@H](CN(C)S(=O)(=O)c2cccs2)[C@@H](C)CN([C@H](C)CO)C(=O)c2cc(NS(=O)(=O)c3cn(C)cn3)ccc2O1 | inactive |
| C[C@H]1CN([C@@H](C)CO)C(=O)c2cccc(NC(=O)c3cnccn3)c2O[C@@H]1CN(C)C(=O)Nc1ccc(F)cc1 | inactive |
| C[C@@H]1CCCCO[C@@H](CN(C)S(C)(=O)=O)[C@@H](C)CN([C@H](C)CO)C(=O)c2cc(NC(=O)c3ccncc3)ccc2O1 | inactive |
| C[C@H]1CN([C@@H](C)CO)C(=O)c2cc(NC(=O)Cn3cnnn3)ccc2O[C@H]1CN(C)C(=O)Nc1ccccc1 | active |
| CN(C)CCCNC(=O)C[C@H]1CC[C@H]2[C@@H](COc3ccc(NC(=O)c4ccccc4F)cc3C(=O)N2C)O1 | inactive |
| COc1ccc([C@H]([C@@H](O)Cc2ccccc2)N(CC#C[C@@H](O[Si](c2ccccc2)(c2ccccc2)C(C)(C)C)c2ccccc2)[C@@H](Cc2ccccc2)C(OC)OC)cc1 | inactive |
| CC(C)NC(=O)Nc1ccc2c(c1)C(=O)N([C@H](C)CO)C[C@@H](C)[C@H](CN(C)S(C)(=O)=O)OCCCC[C@H](C)O2 | inactive |
